HCV inhibitor: inhibitors of hepatitis C virus infection. Huh7.5.1 HCVcc-Cre infection, luciferase reporter, 44 h. Potency, µM (highest dose often 41.8 µM), inactives show at the top dose activity change, negative = inhibition, hits mostly inhibitors. 340,000 compounds, 3.4% hits; active means well fitted inhibition curve with a large enough effect; inconclusive means small, poorly fitted or top-dose-only effect, or another doubt; inactive means no such curve, though single readings can be large or run the other way; further: potency means the concentration at half of the fitted maximal effect
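Cells seeded at 1,000/well and cultured 4 h, then compounds added followed by HCVcc-Cre virus (~0.5 moi). After 44 h further culture, luciferase substrate was added, plates held 15 min at room temperature, and luminescence read for 15 sec.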
Lassa entry inh: inhibitors of Lassa virus binding or cell entry; Lassa virus pseudotype entry inhibition, cell reporter; Potency, µM (top dose mostly 37.9 µM), for the others: at the top dose activity change, negative = inhibition, actives largely listed as inhibitors; 300,000 compounds, 1.2% hits; calls by dose curve; tested in HEK293 cells; further: potency means the concentration at half of the fitted maximal effect; nearly all actives have a fitted effect of over 50% in size
FMDV antiviral: foot and mouth disease virus antiviral activity; FMDV antiviral cell-based qHTS; Potency, µM (highest dose often 57.9 µM), without a hit: at the top dose activity change, negative = inhibition, most hits filed as inhibitors; 410,000 compounds, 1.2% hits; calls by dose curve; tested in HEK293T cells; further: read-out not given here; potency means the concentration at half of the fitted maximal effect; nearly all actives have a fitted effect of over 45% in size
HCMV inh: blocks human cytomegalovirus replication | HFF cells, HCMV-luciferase reporter, 72 h; hits give low values | activity change, negative = inhibition, % at 57.5 µM | 410,000 compounds, 4.5% hits; in the data active means activity change below about -60%; inconclusive means no clear call, values can overlap the other calls; inactive means above about -39%
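After 16 h attachment at 37C, HFF cells received test compound and HCMV-luciferase (1 PFU/cell); reporter luminescence read 72 h later, data normalized against buffer-only and known inhibitor Salinomycin.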
Marburg entry inh: inhibitors of Marburg virus binding or cell entry | Potency, µM (titrated, usually from 37.8 µM), without a hit: top-dose activity change, negative = inhibition, most hits filed as inhibitors | 300,000 compounds, 1.8% hits | Marburg virus pseudotyped entry inhibition, cell reporter; calls by dose curve; tested in HEK293 cells; further: potency means the concentration at half of the fitted maximal effect
* marks the source's active call; other numbers are inactive results; ? = inconclusive; nt = no result shown; + = active, no number; ! = repeats disagree; [ ] = another dose, or the depositor's remark. Only some compounds are listed: those with a hit (about 7.9% of all), similar ones and a draw of the others. On the % scale 0 is the no-effect control and ±100 the full control effect.

SMILES	HCV inhibitor	Lassa entry inh	FMDV antiviral	HCMV inh	Marburg entry inh
COc1ccc(N2CCN(C(=O)c3oc4ccccc4c3NC(=O)CCc3cc(OC)no3)CC2)cc1	?	-21%[46.1 µM]	25µM*	-9	-18%[46.1 µM]
Cc1ccccc1NC(=S)N(C)Cc1cccs1	-2%	1%	-5%	31	-14%[46.1 µM]
COc1cccc(-c2ccc3ncnc(NCc4cccc(C)c4)c3c2)c1	nt	nt	-25%	-86*	nt
Cc1cc(NC(=O)c2cccc(S(=O)(=O)N3c4ccccc4CC3C)c2)no1 (stereo not given)	?	nt	-22%	10	nt
CC(C)c1c(C(=O)Nc2ccccc2)c(-c2ccccc2)c(-c2ccc(F)cc2)n1CC[C@@H](O)C[C@@H](O)CC(=O)O	nt	nt	-13%	-67*	nt
COc1ccc(O)c(-c2cc(-c3cccc(Br)c3)n[nH]2)c1	?	?	71%	12	?
CCN1CCN(C(=O)c2ccc3c(c2)N(Cc2ccccc2F)C(=O)c2ccccc2S3=O)CC1 (stereo not given)	nt	1%[46.1 µM]	-10%	14	12%[46.1 µM]
C/C(=N\NC(=O)c1ccc(N2CCCC2=O)cc1)c1ccc(O)cc1O	?	nt	0%	5	nt
COc1ccc2c(c1)c1c(c(=O)n(Cc3ccccc3)c(=O)n1Cc1ccccc1)n2C	nt	6%[46.1 µM]	-19%	7	nt
COc1ccc(-c2csc3nc(-c4ccc(F)cc4)oc(=O)c23)cc1OC	nt	17%[46.1 µM]	-10%	7	-1%[46.1 µM]
Cc1cccc(OCC(=O)Nc2ccccc2C(=O)OCc2cc(=O)n3nc(C4CC4)sc3n2)c1	nt	?	-22%	23	nt
CCCc1c(C(=O)NNc2cc(C(F)(F)F)ccc2Cl)cnn1-c1ccccc1	?	-9%	-12%	-66*	?
Cc1cc(C)nc(-n2ncc3c2CC(c2cccc(Cl)c2)CC3=O)n1 (stereo not given)	-10%	?	-14%	-89*	5.6µM*
CN(c1ccccc1)P(=O)(N1CC1)N1CC1	-10%	-19%	-18%	-2	-19%
C=CCOC(=O)N[C@H](C(C(=O)OC)=C(C)NCc1ccccc1)c1cccc(OC)c1	nt	nt	nt	nt	-13%[14.2 µM]
Nc1ncnc2c1ncn2[C@@H]1O[C@H](C(=O)NC2CC2)[C@@H](O)[C@H]1O	nt	nt	-15%	nt	nt
O=C(c1ccco1)N1CCN(CC(O)COc2ccc3oc4ccccc4c3c2)CC1 (stereo not given)	13µM*	?	nt	?	-14%
COc1ccc(/C=C/C(=O)c2ccc(Cl)s2)cc1O	-5%	2%	-6%	15	14%
CCn1c(C)c(C)c2cc(C(=O)NCCCN3CCCCC3C)ccc21 (stereo not given)	-25%	-18%[46.1 µM]	-6%	+!	nt
CCOc1ccccc1NC(=O)C1CCCN(S(=O)(=O)c2cccs2)C1 (stereo not given)	nt	12%[46.1 µM]	0%	-8	3%[46.1 µM]
Cc1ccc(-c2nc(CS(=O)CC(=O)N3CCN(c4ccc(Cl)cc4)CC3)c(C)o2)cc1 (stereo not given)	nt	?	-24%	-71*	nt
CC(=O)N(C(C)=O)c1ncnc2c1c(-c1ccc(Cl)cc1)nn2C(C)(C)C	?	16µM*	?	?	?
CCOC(=O)c1cccc(NC(=O)C2CCN(S(=O)(=O)c3c(C)noc3/C=C/c3ccc(C)cc3)CC2)c1	nt	-15%[46.1 µM]	?	-32	nt
Cc1ccc(-n2ncc3c(N4CCCCC4)ncnc32)cc1	nt	?	?	-101*	nt
Cn1nnnc1SCCNCc1ccc(OCc2ccccc2Cl)cc1	nt	-3%[46.1 µM]	0%	-105*	?
SMILES	HCV inhibitor	Lassa entry inh	FMDV antiviral	HCMV inh	Marburg entry inh
Cc1ccc(C(C)C)c(OCCCN2C(=O)NC(C)(C)C2=O)c1	-12%	12µM*	-24%	-8	?
CC1=NN(c2ccccc2)C(=O)/C1=C/c1cc(C)n(C2CC2)c1C	-7%	4%	28%	-68*	30%[46.1 µM]
CCN(c1cccc(C)c1)S(=O)(=O)c1ccc2[nH]cc(C(=O)NCCCOC)c(=O)c2c1	nt	-16%[46.1 µM]	0%	-23	nt
O=C(c1n[nH]c2c1CCCC2)N1CCOc2ccc(C(O)C(c3ccccc3)c3ccccc3)cc2C1 (stereo not given)	nt	nt	-24%	nt	nt
COCC(C)NC(=O)C1CC(c2cccc(Br)c2)=NO1 (stereo not given)	3.2µM*	2%	14%	30	2%
FC(F)Sc1nc2ccccc2[nH]1	4%	-2%	36%	11	0%[14.2 µM]
COc1ccc2c(c1)CCc1c(C(=O)Nc3c(C)nn(Cc4c(Cl)cccc4Cl)c3C)noc1-2	nt	17%[46.1 µM]	-14%	-92*	-21%[46.1 µM]
C[C@@H]1CN([C@@H](C)CO)C(=O)c2cc(NS(=O)(=O)c3ccc(F)cc3)ccc2O[C@@H](C)CCCCO[C@H]1CN(C)C(=O)NC1CCCCC1	nt	nt	-24%	-86*	nt
COC(=O)N1C2CC(=O)O[C@H]3c4cc5c(cc4[C@]1(C)[C@@]3(Br)c1ccccc12)OCO5	nt	nt	nt	nt	8%[14.2 µM]
O=C(N/N=C/c1cccc(Oc2ccccc2)c1)c1ccccc1Br	11µM*	6.5µM*	nt	-91*	?
CC1=CC(C)(C)Nc2ccc(OC(=O)c3ccco3)cc21	?	?	nt	-82*	?
CN1CCN(NC(=S)Nc2ccc(Oc3ccccc3)cc2)CC1	?	-4%[46.1 µM]	?	-67*	?
Cc1ccc(C(=O)NCC(=O)NC2CCCCCC2)cc1	-4%	25%	55%	-97*	8%
Cc1nc2ccc(NC(=O)c3cccs3)cc2s1	0%	5%[46.1 µM]	19%	84	13%[46.1 µM]
CC1CCN(S(=O)(=O)c2cc(C(=O)NCc3ccccc3)n(C)c2)CC1	nt	3%[46.1 µM]	-13%	-81*	nt
CC(=O)c1cccc(NC(=O)c2cccc3c(-c4cccc(C(N)=O)c4)coc23)c1	nt	nt	35µM*	?	nt
Cc1cn2c(=O)c(S(=O)(=O)Nc3ccc(N4CCOCC4)cc3)c(C)nc2s1	nt	-4%[46.1 µM]	-23%	37	nt
COc1cc(SSc2cc(OC)cc([N+](=O)[O-])c2N)c(N)c([N+](=O)[O-])c1	-13%	nt	?	-98*	nt
COC(=O)c1c(NC(=O)CSc2ncnc3c2cnn3-c2ccccc2Cl)sc2c1CCCC2	?	5.8µM*	-21%	-85*	?
CC(C)c1c(C(=O)NCc2cccnc2)cnn1-c1nccc(-c2cccs2)n1	nt	nt	-17%	nt	nt
CS(=O)(=O)N1CCN(c2ccccc2NC(=O)c2ccc(-c3ccc(Br)cc3)o2)CC1	6.3µM*	-22%	-4%	0	-17%

From PubChem
